MBD2 inh: inhibitors of human MBD2 binding to methylated oligonucleotide. TR-FRET. Q9UBB5. inhibition, % at 4.4 µM. 0.31% of 370,000 active. AID 686964; in the data active means inhibition above about 13%
Neddylation inh: cullin neddylation inhibition | P61081+Q13564 | TR-FRET cullin neddylation, biochemical | calls only at 25 µM | 0.58% of 360,000 active; in the data active means inhibition above about 36%
Target sequence (P61081 whole entry, looked up): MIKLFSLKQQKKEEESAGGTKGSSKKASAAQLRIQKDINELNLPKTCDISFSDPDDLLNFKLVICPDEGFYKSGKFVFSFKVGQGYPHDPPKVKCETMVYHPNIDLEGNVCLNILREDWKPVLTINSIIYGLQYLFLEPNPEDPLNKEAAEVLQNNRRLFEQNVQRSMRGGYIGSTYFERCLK
Target sequence (Q13564 whole entry, looked up): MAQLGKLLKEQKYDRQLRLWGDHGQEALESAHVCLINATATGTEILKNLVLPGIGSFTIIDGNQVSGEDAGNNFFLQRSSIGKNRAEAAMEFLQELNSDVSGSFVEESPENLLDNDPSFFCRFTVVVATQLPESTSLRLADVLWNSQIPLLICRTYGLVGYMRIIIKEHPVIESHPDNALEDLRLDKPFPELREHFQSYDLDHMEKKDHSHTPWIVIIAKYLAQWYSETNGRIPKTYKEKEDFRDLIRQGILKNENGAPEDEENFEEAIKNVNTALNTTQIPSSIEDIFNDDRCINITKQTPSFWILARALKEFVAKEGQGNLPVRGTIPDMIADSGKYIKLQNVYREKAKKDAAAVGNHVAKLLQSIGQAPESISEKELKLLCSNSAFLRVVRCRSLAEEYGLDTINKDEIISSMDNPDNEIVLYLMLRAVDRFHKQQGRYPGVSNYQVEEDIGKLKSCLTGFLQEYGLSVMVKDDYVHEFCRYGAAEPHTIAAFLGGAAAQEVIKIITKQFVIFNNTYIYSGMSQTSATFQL
Rin1-Abl PPI inh: human Rin1-Abl interaction inhibition | P00519+Q13671 | TR-FRET Rin1/Abl binding, biochemical | 0.4% of 360,000 active | inhibition, % at 7.35 µM; in the data active means inhibition above about 5%, passing the limit was not always enough
LEDGF integ inh: blocks HIV-1 LEDGF/p75-dependent DNA integration | 0.64% of 370,000 active | TR-FRET IN-LEDGF/p75 DNA integration, Eu/Cy5 | inhibition, % at 3.7 µM;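 active means inhibition above the screen-wide mean plus 3 SD, cut at about 13% in these data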;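 further: signal is the Cy5 over europium emission ratio at 671 and 618 nm; 0% = plate median of compound wells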
UHRF1 MBD2 ctr: UHRF1 methyl-DNA binding inhibition. Q96T88. UHRF1 binding to methylated oligo, TR-FRET. inhibition, % at 4.4 µM. 0.75% of 370,000 active. AID 687016; in the data active means inhibition above about 21%;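 further: UHRF1 SRA domain binding a hemimethylated CpG hairpin DNA probe; 0% = median of test compound wells and 100% = reference inhibitor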
KLK7 zymogen act: activates the human kallikrein-7 zymogen. P49862. purified proKLK7, EDANS-DABCYL substrate fluorescence; 100% is mature enzyme control, 0% vehicle. activation, % at 7 µM. 0.9% of 370,000 active;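 active means activation above the mean of all tested compounds plus 3 SD, computed per campaign excluding outliers beyond control limits, cut at about 13% in these data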
An asterisk follows results filed as active; i = inactive; nt = not tested or not shown; + = active, no number. Only some compounds are listed: those with a hit (about 3.1% of all), similar ones and a draw of the others.

SMILES	MBD2 inh	Neddylation inh	Rin1-Abl PPI inh	LEDGF integ inh	UHRF1 MBD2 ctr	KLK7 zymogen act
C[C@H](O)[C@H](O)[C@H]1CNc2nc(N)[nH]c(=O)c2N1	-6	nt	2	0	-2	0
CC(C)[C@H](NC(=O)c1ccc(Cl)cc1Cl)C(=O)N1CCC[C@H]1C(=O)NCCc1ccccc1Cl	-2	nt	nt	-2	1	0
Cc1cccc(CSC2=NCCN2C(=O)c2ccc(Br)o2)c1	-5	i	-1	2	46*	0
COC(=O)CSc1nn(-c2ccc(F)cc2)c(=S)s1	6	i	0	-2	21*	0
CCOC(=O)Cc1ccc(Nc2nc(NCc3ccccc3)nc3ccsc23)cc1	3	i	-3	2	0	-4
CC(=O)N1CC2(CC(c3ccc(Cl)cc3Cl)=NO2)CN1c1cccc(Cl)c1 (stereo not drawn)	-2	i	-4	1	-1	1
COc1ccccc1C(=O)NNC(=O)C1CC=CCC1 (stereo not drawn)	-6	i	-3	-1	-1	0
C#CCOCCOCCOCCNc1nc(N2CCN(C(=O)[C@H](CCC(=O)O)n3cc(CN)nn3)CC2)nc(N2CCN(C(=O)[C@H](CCC(=O)O)n3cc([C@@H](N)[C@H](C)CC)nn3)CC2)n1	6	i	0	8	22*	1
Cc1ccc(NC(=O)c2cc(-c3cccs3)nc3ccccc23)nc1	4	nt	-5	-2	0	-19
COC(=O)[C@]12C[C@H](CC(=O)NCCCCc3ccccc3)C(=O)N(CCC3=CCCCC3)C1=C[C@H](C(C)C)O[C@@H]2C1CC1	-6	nt	nt	2	5	0
O=C1c2cccc3cccc(c23)C(=O)C1(O)O	-13	i	14*	-1	-8	1
C#CC[N+]1(CC#Cc2ccccc2)CCCCC1	3	i	0	1	38*	0
COc1ccc(CN(C)CCCn2cnc3c(SC)ncnc32)cc1OC	3	i	2	-4	29*	0
O=c1[nH]c2ccc(S(=O)(=O)N3CCN(C4CCCCC4)CC3)cc2[nH]c1=O	-3	+	-3	-2	-2	2
CCOc1ccc(OCCn2nnc3ccccc3c2=O)cc1	0	i	4	-2	0	0
COc1ccc(S(N)(=O)=O)cc1C(N)=O	10	i	1	-4	22*	0
Cc1ccc(S(=O)(=O)NN2C(=O)c3ccccc3NC2c2ccccc2O)cc1 (stereo not drawn)	-2	i	5	-3	-2	3
CC(=O)Nc1ccc(S(=O)(=O)N2CCN(c3nc(NC4CCCC4)c4ccccc4n3)CC2)cc1	-3	i	11*	-4	1	-1
COc1ncc(-c2cc(C(C)=O)c3n(c2=O)CCC3)c(OC)n1	4	nt	nt	-1	-3	0
CCOC(=O)c1sc2nc(OCc3cccnc3)cc(C)c2c1N	25*	nt	nt	0	55*	-23
CCN(CC)c1ncnc2c1ncn2[C@H]1CN(Cc2ccc(Cl)cc2)C[C@@H](CO)O1	3	i	3	-5	-1	0
CC(=O)Nc1ccc(-c2ccnc3c2CC(C(=O)Nc2cccc(C(F)(F)F)c2)O3)cc1 (stereo not drawn)	5	i	3	0	1	0
CCN(C(=O)COC(=O)c1cc2ccccc2cc1OC)c1c(N)n(Cc2ccccc2)c(=O)[nH]c1=O	0	+	3	1	-3	9
Cc1cc(=O)n2c(ccc3ccccc32)c1C#N	-3	i	4	0	-1	0
Nc1c(C(=O)N2CCN(CCc3ccccc3)CC2)cnn1-c1ccccc1	-3	nt	nt	-3	-1	0
SMILES	MBD2 inh	Neddylation inh	Rin1-Abl PPI inh	LEDGF integ inh	UHRF1 MBD2 ctr	KLK7 zymogen act
COC(=O)[C@H](C)NC(=O)[C@@H]1CC=C[C@@H]2CCN(CCc3ccccc3)C(=O)[C@@H]21	1	nt	nt	0	2	nt
Cc1ccc(CNC(=O)c2ccc(-n3cccc3)cc2)cc1	11	i	-2	11	35*	0
COc1ccc(Nc2nc(=O)c3cc([N+](=O)[O-])ccc3s2)cc1	7	i	-3	-1	25*	1
Cc1cc(C)n2nc(C(=O)NCc3ccco3)cc2n1	-2	+	-2	-4	0	1
OC[C@@H]1CN(Cc2cccs2)C[C@H](n2cnc3c(NCc4ccncc4)ncnc32)O1	0	i	0	6	0	0
O=[N+]([O-])c1cccc2c1ccc1ncccc12	-2	i	-6	-2	49*	-1
COc1ccc(NC(=O)COC(=O)c2ccc(OC)c(S(=O)(=O)N3CCCC3)c2)cc1OC	8	i	2	-3	-3	0
OC(C#CCN1CCCC1)(c1ccccc1)c1cccnc1 (stereo not drawn)	10	i	0	3	21*	1
CC(=O)c1cnc(-c2cccc(Cl)c2)s1	5	i	0	-2	37*	1
CC(C)=CCC/C(C)=C/CN1C(=O)N(c2ccc(F)cc2)[C@H]2C[C@@H](c3ccccc3)[C@@H](C)[C@@H](C(=O)N3CCOCC3)C[C@H]21	-5	nt	nt	-2	-3	0
Cc1cc(C)c2nc(SCC(=O)NCCN3C(=O)CSC3=O)cc(C)c2c1	-1	i	-6	-2	0	0
O=C(N/N=C\C=C\c1ccc2c(c1)OCO2)c1cccnc1	-4	i	-4	-2	33*	0
O=C(COC(=O)c1ccccc1)Nc1cc(S(=O)(=O)N2CCCCCC2)ccc1Cl	-1	i	0	5	2	0
O=C(COC(=O)c1ccc[nH]c1=O)NCCCc1ccccc1	0	i	1	-2	1	0
CSc1ncc(CN2CCC(C(=O)Nc3cccc(-c4cscn4)c3)CC2)cn1	-1	i	1	-2	1	0
COc1ccc(Cn2c(N)c(C#N)c3nc4ccccc4nc32)cc1OC	-4	+	-2	4	-6	-57
COC(=O)c1cc(-c2cc3ccccc3s2)c(=O)n2c1CCC2	-4	nt	nt	6	-3	-1
COc1ccccc1OCC(=O)Nc1cc(S(=O)(=O)N2CCCCC2)ccc1N1CCCCC1	10	i	-2	-2	27*	0
CC(OC(=O)c1nn(C)c(=O)c2ccccc12)C(=O)NC1CCCCC1C (stereo not drawn)	-1	i	5	-4	26*	0

Screens: PubChem, several laboratories
